Results on 20 compounds are retold here after PubChem BioAssay AID624331 (National Center for Advancing Translational Sciences (NCATS), 2012).

Inconclusive results are not listed. A call without a number means that no potency is given here. Active and inactive are the calls of the source. Calls come from the whole dose curve; as a rule, active = well fitted activation curve with a large enough effect; inconclusive = small, poorly fitted or top-dose-only effect; inactive = no such curve, though single readings can be large or run the other way.

The test can be described thus: qHTS assay for re-activators of p53 using a Luc reporter: Hit Validation with no p53 Expressed. The note with it: p53-null cells, luciferase reporter counter-screen; series mostly up to 46.1 µM. The procedure, abridged: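 Without p53 expression, cells (1000/well, Opti-MEM + 10% FBS) were exposed 24 h at 37 deg C to compounds in a 1:5 series from 10 mM stock (top 46.1 µM in well). Luminescent signal read 10 min after Amplite addition; actives flag unspecific activation.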
For orientation: qHTS replaces the single test concentration by a dilution series.
In the case of `CC(C)NC(=S)N1CCN(S(C)(=O)=O)CC1`, the Potency result is “inactive”.
Turning to `O=C(/C=C/Nc1ccccc1F)c1cccs1`, the Potency entry is “inactive”.
As for `COC(=O)c1nn(-c2ccc(-c3ccccc3)cc2)cc1O`, the entry is “inactive”; as for `CCCCNc1ncnc2c1cnn2-c1ccccc1`, “inactive”; as for `O=C(O)C1CC(=O)N(c2ccc(Br)cc2)C1` (stereo not given), “inactive”.
In the case of `C/C(=N\N=c1/scc(C)n1Cc1ccco1)c1cccc([N+](=O)[O-])c1`, the Potency result is “inactive”.
For the compound `COCc1[nH]nc2c1C(c1cccc(OC)c1)C(C#N)=C(N)O2` (stereo not given), the Potency result was “inactive”.
Under `COc1cc(N/N=C/c2ccccc2O)ncn1` stands “inactive”; under `Cc1ccc(NC(=O)/C=C/c2ccco2)nc1`, “inactive”; under `COc1cccc(C2(c3cccc(OC)c3)CC2C(=O)Nc2cccc3ccccc23)c1` (stereo not given), “inactive”.
Under `COc1ccc(CCC(C)NCC(C)c2ccccc2)cc1` (stereo not given) stands “inactive”.
As for `CCOC(=O)c1c(C)[nH]c(C(=O)CSc2ccccc2)c1C`, the Potency entry is “inactive”.
Under `Cc1cnc(C(=O)OCC(=O)Nc2ccc(OCc3ccccc3)cc2)cn1` stands “inactive”; under `COc1ccc(N2CCN(C(=O)COC(=O)c3ccc(OC(F)F)cc3)CC2)cc1`, “inactive”.
As for `CC(C)c1ccc2oc(-c3ccc(N)cc3)nc2c1`, the entry is “inactive”; as for `O=C(NCCCc1ccccc1)c1cc(COc2c(F)cccc2F)on1`, “inactive”; as for `N/C(=N\OC(=O)c1ccccc1Cl)c1ccc(Cl)cc1`, “inactive”.
As for `Cn1c(Cc2cccs2)nnc1SCc1nc2ccccc2[nH]1`, the entry is “inactive”.
Consider `Nc1nonc1-n1nnc(C(=O)N/N=C/c2cc(Br)ccc2O)c1CSC1=NCCS1`, for which the Potency result was “inactive”.
On to `Cc1cc(CC(C)C)n(-c2nc3ccccc3c(=O)n2OCC(N)=O)n1`, for which the Potency entry was “inactive”.
